# SARS PLpro yeast: inhibitors of SARS-CoV papain-like protease in yeast | S. cerevisiae expressing SARS-CoV PLpro, growth rescue | Potency, µM (doses to about 32.9 µM), for inactives: at the top dose activity, positive = growth rescue, usual class: activators | actives 0.19% (n = 330,000); calls by dose curve; also: 0% is about no effect; nearly all actives have a fitted effect of over 55% in size
# Sm TGR inh: blocks Schistosoma mansoni thioredoxin glutathione reductase | Q962Y6 | purified TGR, DTNB reduction, TNB absorbance 405 nm | Potency, µM (top dose mostly 114 µM), without a hit: at the top dose activity change, negative = inhibition, most hits filed as inhibitors | actives 3% (n = 360,000); also: % is scaled to controls: 0 for no effect and ±100 for the full control effect; nearly all actives have a fitted effect of over 60% in size
#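 First, TGR (20 nM dispensed) and NADPH were mixed with compound. Second, a 15 min room-temperature incubation followed. Third, further NADPH and then DTNB were added to start the reaction. Finally, TNB absorbance was monitored kinetically.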
# Pf growth 48h: inhibits P. falciparum growth in the first generation, 48 h. P. falciparum luciferase growth in erythrocytes, 48 h. Potency, µM (highest dose often 28.7 µM), for the others: top-dose activity change, negative = inhibition, hits mostly inhibitors. actives 5.9% (n = 310,000). AID 504832; also: % is scaled to controls: 0 for no effect and ±100 for the full control effect
#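 Read-out is firefly luciferase luminescence from an integrated reporter in P. falciparum, so falling signal marks reduced parasite growth. Infected erythrocytes were at 2% hematocrit and 0.1% parasitemia (final) in Albumax-supplemented RPMI 1640.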
# Pf growth 96h: P. falciparum growth inhibition at 96 hour, primary screen for plastid delayed-death inhibitors. P. falciparum luciferase reporter growth, 96 h. Potency, µM (top dose mostly 28.7 µM), without a hit: at the highest dose activity change, negative = inhibition, hits mostly inhibitors. actives 6.9% (n = 320,000); also: % is scaled to controls: 0 for no effect and ±100 for the full control effect
#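 Infected RBCs, 2% Hct / 0.05% parasitemia final; luciferase-reporter P. falciparum; cpd 96 h, 37 C, 5% CO2; luciferase detection reagent; luminescence.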
# Numbers without * were called inactive; ? = inconclusive; . = no result shown; [ ] = another dose, or the depositor's remark. A selection: hits, their analogues and other compounds. The true share with any hit is near 12%. Unless noted, calls follow the shape of the dose curve; as a rule, active = well fitted curve in the direction sought with a large enough effect; inconclusive = small, poorly fitted or top-dose-only effect, or another doubt; inactive = no such curve, though single readings can be large; an effect the other way counts as inactive or inconclusive. Potency is read from the fitted curve at half-maximal effect.
SMILES,SARS PLpro yeast,Sm TGR inh,Pf growth 48h,Pf growth 96h
Cc1ccc(N2CC(NC(=O)c3ccc(S(=O)(=O)N(C)C)cc3)CC2=O)cc1C (configuration not stated),.,6%,.,.
Cc1cccc(NC(c2ccc(O)cc2)c2ccc3ccc(C)nc3c2O)n1 (configuration not stated),-2%,0.35µM*,.,67%
COC(=O)c1cc2occc2n1Cc1nc(-c2ccccc2)oc1C,.,1%,.,.
CCOC(=O)CC(=O)CSc1n[nH]c(=O)[nH]c1=O,-1%,-6%,4%,21%
COc1cccc(NC(=O)COC(=O)c2sccc2C)c1,-4%,.,.,.
CCOC(=O)c1ccccc1NC(=O)CN(c1ccccc1)S(=O)(=O)c1ccc(OCC)cc1,.,-5%,.,.
CCc1nnc(NC(=O)CSc2nnc(C3CC3)n2C)s1,3%,1%,11%,0%
COc1cc(C(Nc2ccc(S(=O)(=O)N3CCC(C)CC3)cc2)C(=O)NCC2CCCO2)cc(OC)c1OC (configuration not stated),-1%,0%,13µM*,?
COc1ccc(C(=O)n2nc(C)c(Br)c2C)cc1,6%,0%,?,0.47µM*
Cc1ccc(-c2nc(S(=O)(=O)c3ccc(C)cc3)c(N3CCOCC3)o2)cc1,0%,3.5µM*,10%,1%
C=CCN1C(=O)c2ccccc2Sc2ccc(C(=O)N3CCN(C)CC3)cc21,1%,-11%,?,9.3µM*
CCOc1ccc(NC(=O)CN(C)Cc2ccc3c(c2)OCO3)cc1S(=O)(=O)N1CCCC1,-2%,-5%,?,3.3µM*
O=C(C1=NN(c2ccccc2)C2C(=O)N(c3ccc(Cl)cc3)C(=O)C12)c1ccccc1 (configuration not stated),10%,-7%,2%,42%
Cc1cc(Nc2cc(F)ccc2C)n2ncnc2n1,24%,-3%,44%,?
COc1ccccc1CN1CCC(CNS(=O)(=O)c2cc(-c3cc(C)no3)ccc2C)CC1,1%,-12%,4.7µM*,-37%
Cc1cc(C)n(CCc2nc3c4ccccc4nc(N4CCN(c5ccc(F)cc5)CC4)n3n2)n1,.,6%,.,.
O=C(CCC(=O)c1ccc(F)cc1)OC1CCOC1=O (configuration not stated),2%,50µM*,45%,-14%
CN(Cc1ccccc1Br)C(=O)CN1C(=O)NC2(CCCCCC2)C1=O,-7%,-30%,?,?
Fc1ccc(C2=NN(c3ccccc3)C(c3ccco3)C2)cc1 (configuration not stated),-2%,0%,40%,-27%
CCOP(=O)(OCC)c1nc(/C=C/c2ccccc2)oc1NCc1ccccc1,10%,-31%,12µM*,44%
COc1cc(OC)cc(C(=O)NCCc2csc(-c3cccc(C)c3)n2)c1,.,21%,.,.
COc1cc(C2C(C(=O)OC(C)C)=C(C)N=C3SCCC(=O)N32)ccc1OCc1ccccc1 (configuration not stated),.,3%,.,.
COc1ccc(NC(=O)c2nc[nH]c2C(=O)NCCCCCNC(=O)OC(C)(C)C)cc1,5%,-9%,3%,31%
CCOC(=O)C1CCCN(C2CC(=O)N(c3ccc(C)c(C)c3)C2=O)C1 (configuration not stated),-38%,45µM*,12%,.
COc1cc(NS(=O)(=O)c2ccc(NC(=O)c3cccc(F)c3)cc2)nc(OC)n1,.,12%,.,.
SMILES,SARS PLpro yeast,Sm TGR inh,Pf growth 48h,Pf growth 96h
COc1ccc(N2CCN(C(=O)CCCn3c(=O)[nH]c4ccsc4c3=O)CC2)cc1,-1%,-35%,.,7.4µM*
Cc1nn(CC(=O)N2CCN(S(=O)(=O)c3ccccc3)CC2)c(C)c1[N+](=O)[O-],0%,3%,14%,-8%
CC(=O)Nc1ccc(S(=O)(=O)Nc2nccs2)cc1,2%,0%,-1%,?
CCCn1c(SCC(=O)Nc2cc(Cl)ccc2Cl)n[nH]c1=O,-2%,8%,?,1.2µM*
CC(C)N(Cc1cc2ccccc2[nH]c1=O)C(=O)c1ccco1,0%,28µM*,48%,-8%
Cn1c(-c2cccs2)[n+](C)c2ccccc21,-3%,-28%,1µM*,-11%
CC(=O)Nc1ccc(S(=O)(=O)N2CCC(c3nc4ccc(C)cc4[nH]3)CC2)cc1,?,0%,?,?
O=C(/C=C/c1ccco1)NC(=S)Nc1ccccc1O,9%,10µM*,91%,23%
OCCC1CN(Cc2cccn2-c2ncccn2)CCN1Cc1ccccc1 (configuration not stated),0%,-11%,-6%,13µM*

# Source: PubChem (National Center for Advancing Translational Sciences (NCATS))
